Data: PubChem BioAssay AID2314 (National Center for Advancing Translational Sciences (NCATS), 2010)
Where “and” joins values, the source holds several entries; their conditions need not be identical. Equal values may be shown once. Out of some 300,000 compounds screened, about 37,000 (12%) were called active. Rule as the data show it: active = max response mostly above about 13% (no sharp cut-off); inactive = mostly below about 14%. Many of the other results were omitted from the sample, so actives are more common in it than they were. Some compounds were tested as several samples or in several runs, with calls that do not always agree.

Test: Cycloheximide Counterscreen for Small Molecule Inhibitors of Shiga Toxin; also: read at 38.3 µM for the half of the compounds with a filed dose; 0% is about no effect
Details: cell reporter, cycloheximide protein synthesis inhibition counterscreen; stronger effect = higher value

| Structure (SMILES) | max response |
| --- | --- |
| CCCNC(=S)N1CCC(NC(=O)c2ccc(OC)cc2)CC1 | -1.83% (inactive) |
| COc1ccc(C2/C=C\CN(S(=O)(=O)c3cccs3)CC(=O)N2Cc2ccc(F)cc2)cc1 (configuration not stated) | 8.73% (inactive) and 13.8% (active) |
| COc1cc(-c2cc(C(=O)OCC(=O)Nc3ccc4c(c3)OCO4)c3ccccc3n2)cc(OC)c1OC | 4.65% (inactive) |
| Cc1ccc(S(=O)(=O)N/N=C(\c2ccccc2)C2CC2)cc1 | -0.529% (inactive) |
| COc1ccc(NC(=S)NC2CCS(=O)(=O)C2)cc1 (configuration not stated) | -3.34% (inactive) |
| COc1cccc(-c2nc(CS(=O)CC(=O)NCc3ccc(F)cc3)c(C)o2)c1 (configuration not stated) | -2.32% (inactive) |
| COc1ccc(OCc2ccc(-c3nc4ccccc4c(=O)n3N)o2)cc1 | 30.2% (active) |
| CC(=O)NCCC(=O)Nc1nc(-c2ccc3c(c2)OCCO3)cs1 | 36.2% (active) |
| O=C(O)c1cccc(S(=O)(=O)Nc2ccc(O)cc2Sc2nc3ccccc3s2)c1 | 4.69% (inactive) |
| O=C(O)c1cccc(NC(=S)N/N=C/c2c[nH]c3ccccc23)c1 | 19.9% (inactive) |
| O=C(Nc1ccccc1-c1ccccc1)c1ccccc1[N+](=O)[O-] | -3.24% (inactive) |
| O=C(Nc1ccc2c(c1)OCCO2)C1CCCN(c2ncccn2)C1 (configuration not stated) | 22% (active) |
| CC(NC(=O)c1cc(-c2ccccc2)on1)c1ccccc1 (configuration not stated) | 3.69% (inactive) |
| Cc1cc(=O)[nH]c(N/N=C/c2ccc3c(c2)OCCO3)n1 | 38.7% (inactive) |
| FC(F)(F)c1nc(-c2ccccc2)ncc1-c1nnnn1-c1ccccc1 | -1.17% (inactive) |
| CC1=CC(=C(C#N)c2nc3ccccc3s2)C=C(C)N1c1ccc(F)cc1F | 11.6% (active) |
| CCOC(=O)Nc1ccc(S(=O)(=O)N(C)C(C)C)cc1 | 2.33% (inactive) |
| Cc1cccc(N2C(=O)CC(SC(N)=Nc3ccccc3)C2=O)c1 (configuration not stated) | 6.82% (inactive) |
| c1ccc(-n2ncc3c2ncn2c(C4CCCCC4)nnc32)cc1 | -1.23% (inactive) |
| O=C1CCCC(O)=C1N=Nc1ccc(S(=O)(=O)N2CCOCC2)cc1 | 16% (inactive) |
| CCN1C(=NCC(C)C)N[C@@H](CCc2ccccc2)[C@H](C(=O)NCC(C)C)[C@H]1C | 0.929% (inactive) and -2.38% (inactive) |
| CCCCCCC12CCC(C(=O)O)(CC1)CC2 | -3.19% (inactive) |
| COc1cccc(NC(=O)CSc2nnc(Cc3ccc(OC)c(OC)c3)o2)c1 | -3.54% (inactive) |
| Cc1cccc(C(=O)NNC(=O)c2cccc([N+](=O)[O-])c2)c1 | 0.787% (inactive) |
| CC(C)CCC(C)NC(=O)c1ccc2nccnc2c1 (configuration not stated) | 53.8% (active) |

| Structure (SMILES) | max response |
| --- | --- |
| CCn1c(SCC(=O)N(C)C2CCS(=O)(=O)C2)nnc1-c1cccs1 (configuration not stated) | -1.86% (inactive) |
| COC(=O)c1c(C)[nH]c(C(=O)NCCc2ccc(S(N)(=O)=O)cc2)c1C | -10.2% (inactive) |
| CCCCn1nc(C(=O)Nc2ccc(S(=O)(=O)Nc3ncccn3)cc2)c2ccccc2c1=O | -8.36% (inactive) |
| Cc1ccc(NC(=O)c2sc3nc(N)c(C#N)cc3c2N)cc1 | 41% (active) |
| COc1ccc(C(=O)OCC(=O)NCC2CCCO2)cc1[N+](=O)[O-] (configuration not stated) | 0.371% (inactive) |
| COC(=O)c1cccc(NS(C)(=O)=O)c1 | -1.63% (inactive) |
| C=CCNC(=O)c1ccc(C)c(Br)c1 | 5.91% (inactive) |
| O=C(NCc1ccccc1)C1CCN(C(=O)Cc2ccccc2)CC1 | -1.63% (inactive) |
| CCCOc1ccccc1-c1nc(SCCC(=O)O)n[nH]1 | -3.17% (inactive) |
| Cc1nc(CN(C)C(=O)CC2C(=O)NCCN2Cc2ccc(F)cc2)cs1 (configuration not stated) | -1.31% (inactive) |
| O=C(c1cccc(Cl)c1)N1CCN(Cc2ccccc2)CC1 | 1.6% (inactive) |
| CS(=O)(=O)c1ccc(-c2nnn(CC(=O)Nc3ccc4c(c3)OCCO4)n2)cc1 | 15.4% (active) |
| Cc1ccc(CNC(=O)[C@@H](NC(=O)Cc2ccccc2)C(C)C)cc1 | 3.51% (inactive) |
| COc1ccccc1CNC(=O)c1ccc(CS(=O)(=O)c2ccccc2)o1 | -1.73% (inactive) |
| O=C1C2N=NN(CC(=O)N3N=C(c4cccc5ccccc45)CC3c3ccccc3)C2C(=O)N1c1ccccc1 (configuration not stated) | -3.29% (inactive) |
| CC1CN(CCCOc2ccccc2-c2ccccc2)CC(C)O1 (configuration not stated) | -3.01% (inactive) |
| COc1ccccc1CCNS(=O)(=O)c1cc2c3c(c1)C(C)C(=O)N3CCC2 (configuration not stated) | 4.12% (inactive) |
| C=CCN(Cc1nc(-c2cc(OC)c3c(c2)OCO3)oc1C)C1CCS(=O)(=O)C1 (configuration not stated) | -2.18% (inactive) |
| CN(C)/C=N/c1cc(=O)n(C)c(=O)n1CC1CC1 | -3.74% (inactive) |
| Nc1nc(SCC(=O)Nc2ccc(Cl)cc2C(F)(F)F)n[nH]1 | -3.77% (inactive) |
| O=S(=O)(c1ccc(Br)cc1)N1CCC(c2nc3ccccc3[nH]2)CC1 | -3.07% (inactive) |
| COc1ccc(N2CCC(N3CCN(C)C(CCO)C3)CC2)cc1 (configuration not stated) | -1.24% (inactive) |
| O=C(NCc1ccc2c(c1)OCO2)c1sccc1Br | 16.3% (active) |
| CCOc1ccc(C2c3[nH]c4ccccc4c3CCN2Cc2cccn2-c2ncccn2)cc1 (configuration not stated) | 0.0691% (inactive) |
| O=C1CCCN1CCCNC(=S)Nc1ccc(F)c(Cl)c1 | 11.5% (inactive) |

| Structure (SMILES) | max response |
| --- | --- |
| Cc1ccc2c(c1)NCC(C(=O)NC1CCC(C)CC1)O2 (configuration not stated) | 41.1% (active) |
| CCCNC(=O)NCc1ccc(N2CCCC2=O)cc1 | -2.06% (inactive) |
| C[C@H](NC(=O)c1nc[nH]c1C(=O)NCC(=O)OC(C)(C)C)c1ccccc1 | 3.3% (inactive) |
| NC(=O)N/N=C\c1cccs1 | 5.02% (inactive) |
| Cc1nn(C)c(Oc2ccccc2)c1CCNS(=O)(=O)c1ccc(F)cc1 | -1.22% (inactive) |
| Cc1cc(C)c2c(=O)[nH]c(SCC(=O)Nc3ccc(Br)cc3)nc2n1 | -1.25% (inactive) |
| COc1ccc(C2/C=C\CN(CC(C)C)CC(=O)N2Cc2ccc(F)cc2)cc1 (configuration not stated) | -4.65% (inactive) and -3.5% (inactive) |
| COc1ccc(CNC(=O)Cc2ccc(-c3ccccc3)cc2)cc1OC | -3.24% (inactive) |
| CCCNC(=S)N1CCCC(c2nc3ccccc3[nH]2)C1 (configuration not stated) | -2.62% (inactive) |
| C[C@H]1[C@H]2c3nc4ccccc4n3C[C@H]1ON2C1CCCCC1 | 2.13% (inactive) |
| CC(OC(=O)c1ccccc1OCc1ccc(Cl)cc1)C(N)=O (configuration not stated) | 2.27% (inactive) |
| O=C(c1cc(-c2ccc(O)cc2)on1)N1CCCc2ccccc21 | 32.9% (active) |
| O=C(NNC(=O)C(O)c1ccccc1)NC1CCCCC1 (configuration not stated) | -2.85% (inactive) |
| O=C(NCc1cccnc1)c1ccccc1NC(=O)c1c(F)cccc1F | 7.34% (inactive) |
| COc1cc2c(cc1OC)C(c1cccc([N+](=O)[O-])c1)=NCC2 | -3.32% (inactive) |
| COc1ccc(C2CC(c3cccs3)=Nc3ccccc3S2)cc1OC (configuration not stated) | 30.8% (active) |
| CC(C)=CCN1CCN(Cc2ccc(Oc3ncccn3)cc2)CC1CCO (configuration not stated) | -1.38% (inactive) |
| Nc1nnc(SCn2nnc3ccccc3c2=O)s1 | 13.9% (inactive) |
| O=C(NC1=NCCS1)c1ccc(Cl)s1 | 66.8% (active) |
| Cc1cccc(-n2c(=O)c3c(C)c(C)sc3n(CC(N)=O)c2=O)c1 | -0.167% (inactive) |
| Cc1cc(NC(=O)CN2CCC(O)(c3cccc(F)c3)CC2)no1 | 4.43% (inactive) |
| NC(=O)COC(=O)/C=C/c1ccc2ccccc2n1 | 16.4% (active) |
| Cc1nn(C)c(Cl)c1CN1CCC(n2nccc2NC(=O)C2CCCC2)CC1 | -0.568% (inactive) |
| C=CCSc1nc(N)cc(=O)[nH]1 | 13.9% (inactive) |
| O=C(Nc1cccc(Br)c1)c1ccc2snnc2c1 | 26.9% (active) |

| Structure (SMILES) | max response |
| --- | --- |
| O=C(CCC(=O)N1CCCC1)Nc1ccc([N+](=O)[O-])cc1 | -2.89% (inactive) |
| CC1CN(S(=O)(=O)c2ccc(C(=O)Nc3sccc3C(N)=O)cc2)CC(C)O1 (configuration not stated) | -0.296% (inactive) |
| Cc1c(C(=O)N2CCOCC2)[nH]c2ccc(OCc3ccccc3)cc12 | 0.995% (inactive) |
| CC(C)(C)C(=O)Nc1ccc(-c2cn3cccnc3n2)cc1 | 28.5% (active) |
| CCCN1CCC(=O)N(C(CSc2ccc(C)cc2)Cc2ccccc2)CC1 (configuration not stated) | 7.93% (inactive) |
| COc1ccccc1N1CCN(C(=O)c2cc(=O)c3cc(C)cc(C)c3o2)CC1 | -2.78% (inactive) |
| CC(OC(=O)c1ccc2ccccc2n1)C(=O)c1ccccc1 (configuration not stated) | 25.1% (active) |
| Cc1cc(C)cc(NS(=O)(=O)c2ccc(F)cc2)c1 | -2.02% (inactive) |
| COc1ccc(/C=N/OCC(=O)N(Cc2ccccc2)c2ccccc2C(=O)O)cc1 | -1.3% (inactive) |
| CC(C)(C)NC(=O)NC(=O)COC(=O)CCC1CCCCC1 | -2.12% (inactive) |
| Cc1cc[n+](-c2[nH]c(=O)sc2/C=N/NC(=O)c2ccccc2[O-])cc1C | 1.3% (inactive) |
| CCOc1ccc(CN2CCN(Cc3ccc4cc(F)ccc4n3)CC2CCO)cc1 (configuration not stated) | -3.76% (inactive) |
| O=C(/C=C/c1ccc(Cl)cc1)Nc1ccc(S(=O)(=O)Nc2ncccn2)cc1 | 5.75% (inactive) |
| COc1cc(SC)ccc1C(=O)Nc1cc(C)ccn1 | 40.1% (active) |
| CCOC(=O)Cc1csc(NC(=O)CSc2ccc(Br)cc2)n1 | -1.14% (inactive) |
| CCOC(=O)c1csc(CCNC(=O)c2oc3c(Cl)cc(C)cc3c2C)n1 | 29.8% (active) |
| Cc1nc(Nc2ccccc2F)c2nnn(Cc3ccccc3Cl)c2n1 | -1.8% (inactive) |
| COc1ccc(C(=O)C2CCCN(C(=O)c3cc(C)on3)C2)cc1F (configuration not stated) | 1.02% (inactive) |
| CS/C(=C\C(=O)c1ccco1)Nc1ccccc1Cl | 38.1% (active) |
| COC(=O)c1sccc1NC(=S)Nc1ccc(C)cc1 | 25.3% (inactive) |
| CC(=O)NC(Cc1ccc(F)c(F)c1)C(=O)NC1CCN(c2nnnn2-c2ccccc2)CC1 (configuration not stated) | -1.76% (inactive) |
| COc1ccc(N(CC(=O)NC2CCCCC2)C(=O)CNC(=O)c2ccco2)c(OC)c1 | 1.11% (inactive) |
